H9c2 protect = modulators protecting cardiomyocytes from myocardial damage; H9c2 cardiomyocytes, H2O2 injury protection, ATPLite, 2 h; AID 588492; protection from H2O2 cell death, % at 20 µM; 360,000 tested, 0.63% active;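 active means compounds giving at least 50% protection of heart cells from peroxide-induced death in the single-dose screen, raw or plate-pattern-corrected value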;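 further: 0% = DMSO wells with peroxide and 100% = DMSO wells without peroxide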
PLCg1 inh = inhibitors of human phospholipase C gamma1; P19174; purified PLC-gamma1, fluorogenic substrate, fluorescence; inhibition, % at 12.2 µM; 370,000 tested, 0.84% active; in the data active means inhibition above about 9.5%
FAS-TE inh = inhibitors of human fatty acid synthase thioesterase domain; P49327; recombinant FAS-TE, OMFH fluorogenic substrate, fluorescence endpoint; inhibition, % at 15 µM; 360,000 tested, 0.67% active; AID 602261;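 active means compounds whose normalised, plate-corrected inhibition of enzyme fluorescence in the single-dose primary screen is 50% or more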;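 further: 0% = DMSO with enzyme and 100% = substrate without enzyme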
PLC-beta3 inh = blocks human PLC-beta3 enzyme activity. Purified PLC-beta3, fluorogenic substrate, fluorescence. AID 720704. inhibition, % at 12.2 µM. 370,000 tested, 0.18% active. Q01970;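 further: 0% = median of compound wells on plate and 100% = full blocker control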
PLCg1 ctr = inhibits human PLC-gamma1 in PLC-beta3 counter-screen; 3,300 tested, 3.1% active; shares compounds with PLCg1 inh; inhibition, % at 12.3 µM; purified PLC-gamma1, fluorogenic substrate, fluorescence; in the data active means inhibition above about 9.5%
PLCb3 confirm = confirmation of human PLC-beta3 inhibitors; shares compounds with PLCg1 inh; purified PLC-beta3, fluorogenic substrate fluorescence; inhibition, % at 12.3 µM; 3,300 tested, 1% active
* hit, by the source's call; . = no result shown. Most compounds without a hit are left out; they make up all but 2.2% or so of the library. Unless noted, no stated cut-off is given here; in the data, active means inhibition above about 11%; inactive means the rest.

SMILES	H9c2 protect	PLCg1 inh	FAS-TE inh	PLC-beta3 inh	PLCg1 ctr	PLCb3 confirm
COc1ccc(Nc2nc(C(=O)N(CCO)Cc3ccccc3)cs2)cc1	3.7	-4.0	-5.9	-8.9	.	.
COc1cccc(-c2cnc3c(NC(C)=O)cc(-c4ccccc4OC)cn23)c1	9.7	-31.2	14.4	-50.5	.	.
CCN1CCN(c2nn3c(=O)c4ccccc4nc3c3ccccc23)CC1	38.1	-65.2	-9.1	-71.6	.	.
CS(=O)(=O)NNC(=O)Cn1nnc(-c2ccc(OCc3ccccc3Cl)cc2)n1	-10.0	3.0	9.8	-9.7	.	.
COc1ccc(S(=O)(=O)CCC(=O)NCCc2cccc(C)c2)cc1	1.8	9.7*	-7.6	-2.9	-2.0	-0.2
CC(=O)NC(CCS(C)(=O)=O)C(=O)Nc1ccccc1C (stereo unspecified)	-3.3	-0.9	-9.5	-0.5	.	.
CCCCn1cnc2c1c(=O)[nH]c(=O)n2CCCC	1.0	6.5	-3.8	11.2*	-4.0	6.5
Cc1ccccc1CN1CCN(CC(=O)NCCCN2CCN(c3ccc(F)cc3)CC2)C1=O	-17.9	9.6*	-6.7	13.3*	-2.0	-3.3
CC1(C(=O)NC2CCCCCCC2)CCC(=O)N1Cc1cccnc1 (stereo unspecified)	0.6	13.1*	-5.0	4.1	-0.3	-1.5
Cc1c(CCOC(=O)C23CC4CC(CC(C)(C4)C2)C3)sc[n+]1CC(=O)c1ccccc1	-2.0	12.1*	23.8	2.1	0.6	1.1
COC(=O)[C@]12C[C@H](CC(=O)NCC3CCCCC3)C(=O)N(Cc3ccccc3)C1=C[C@H](C(C)C)O[C@@H]2C1CC1	.	5.1	.	12.4*	-0.6	-0.8
Nc1[nH]c(=O)nc2snnc12	1.0	9.6*	-7.0	10.0	-4.2	-4.1
CC1CCN(C(=O)c2ccc3c(c2NCCO)C(=O)c2ccccc2C3=O)CC1	28.9	10.2*	21.5	15.1*	8.5	8.3
O=C1CC(=C(c2ccccc2)c2ccccc2)C(=O)N1CCCCN1CCN(c2cccc(Cl)c2)CC1	14.1	20.0*	17.6	11.0*	-0.8	2.1
Cc1c(CCOC(=O)CC23CC4CC(CC(C)(C4)C2)C3)sc[n+]1CC(=O)c1ccccc1	-37.3	6.6	30.9	1.0	.	.
COC(=O)Nc1cc([N+](=O)[O-])ccc1OC	0.9	10.0*	-11.7	4.3	0.2	5.5
Nc1cc([N+](=O)[O-])ccc1O	-2.4	2.0	-1.9	-1.2	.	.
Nc1cccc(C(=O)Nc2ccc3nc(-c4cccnc4)[nH]c3c2)c1	10.5	11.6*	-7.7	4.5	-7.4	-5.1
CC(=O)C1C(c2ccc(C)cc2)c2c(n[nH]c2C)CC1(C)O (stereo unspecified)	1.2	3.8	-5.9	3.9	.	.
Cc1cccc(OCCC(=O)Nc2ccc(F)c(F)c2)c1	-14.8	9.7*	16.7	-0.3	-1.2	1.6
CCOc1ccc(OCCCC(=O)NNC(=O)c2ccncc2)cc1	2.1	14.6*	-13.1	7.4	8.3	1.9
O=S(=O)(c1ccc(Br)cc1)N1CCCC1	-1.4	3.8	-3.5	-2.9	.	.
CC(Oc1ccccc1)C(=O)Nc1cccc(NC(=O)c2ccco2)c1 (stereo unspecified)	8.5	11.0*	-1.0	5.8	-4.7	-0.9
O=C(O)c1cccc(Nc2ccncc2[N+](=O)[O-])c1	5.5	10.5*	-4.0	6.3	-8.4	-2.1
O=C(CC1CCCC1)N1CC[C@H]2[C@H](CCCN2Cc2cc(F)cc(F)c2)C1	.	5.8	.	4.4	.	.
SMILES	H9c2 protect	PLCg1 inh	FAS-TE inh	PLC-beta3 inh	PLCg1 ctr	PLCb3 confirm
O=C(Nc1cc(Cl)ccc1Cl)C1CCCO1 (stereo unspecified)	-7.2	3.0	-3.6	0.4	.	.
CC1CCCC(C)N1C(=O)COC(=O)c1ccco1 (stereo unspecified)	-1.7	2.5	-4.6	0.9	.	.
CCC(CC)CN1CCC(CN2C(=S)NC[C@@H]2Cc2ccccc2)CC1	.	3.5	.	4.5	.	.
COC(=O)c1ccc(CSc2nnc(C)s2)cc1	-6.9	2.8	0.1	10.7*	-3.0	-0.3
COc1ccc(NS(=O)(=O)c2cn(C)nc2C)cc1	-2.9	11.5*	-9.7	1.7	-3.2	0.0
O=C(O)C1Nc2c(O)cccc2C2C=CCC12 (stereo unspecified)	44.4	18.5*	2.0	6.8	-3.1	-6.7
COC[C@@H]1CCCN1c1ccc2c(c1)O[C@H](COCc1ccccc1)CN([C@@H](C)c1ccccc1)S2(=O)=O	.	3.4	25.5	1.0	.	.
S=C(NCCN1CCCCC1)Nc1ccc(Br)cc1	4.0	6.0	0.1	1.4	.	.
O=C1[C@H](Cc2ccccc2)NCCCC[C@@H](c2ccc(Cl)cc2)N1Cc1ccccc1	-7.1	16.2*	26.5	1.4	0.8	2.3
CC1CCN(C2(O)C(=O)Nc3ccc([N+](=O)[O-])cc32)CC1 (stereo unspecified)	-5.3	10.4*	16.2	13.5*	-3.3	2.5
COCC(C)n1c(SCc2nc(N)nc(Nc3ccccc3C)n2)nc2ccccc2c1=O (stereo unspecified)	17.7	11.4*	4.2	-2.1	-6.7	-2.3
CCOC(=O)c1ccccc1NC(=O)CN(c1ccccc1OC)S(C)(=O)=O	4.0	6.9	-0.2	11.2*	-2.6	-6.3
O=C(O)C1Nc2c(Cl)cc(Cl)cc2C2C=CCC12 (stereo unspecified)	-8.6	.	25.6	.	.	.
CC(C)(C)OC(=O)NCCCC[C@H](NC(=O)c1nc[nH]c1C(=O)N[C@@H](CCCCNC(=O)OC(C)(C)C)C(=O)OC(C)(C)C)C(=O)OC(C)(C)C	13.8	-0.1	13.3	-1.1	.	.
CCNC(=O)C[C@H]1CC[C@H]2[C@@H](COc3ccc(NC(=O)c4ccc5c(c4)OCO5)cc3C(=O)N2C)O1	.	9.6*	.	3.8	15.3*	13.9*
CCC/C(O)=C1\C(=O)CCCC1=NC(C)C(=O)O (stereo unspecified)	3.6	9.8*	-12.2	6.9	-8.0	-2.4
Cc1ccccc1NC(=O)CNc1ccc(Cl)c(C(F)(F)F)c1	-8.4	12.6*	9.0	16.2*	3.3	7.1
O=C(C1CCCCC1)N1CCC(c2nc3c(nnn3Cc3ccccc3Cl)c(=O)[nH]2)CC1	3.7	2.5	-2.9	-6.0	.	.
CC1=NN(c2ccc(Cl)cc2)C(=O)C1C(c1ccccc1O)c1c(C)[nH]n(-c2ccc(Cl)cc2)c1=O (stereo unspecified)	-25.2	.	21.5	.	.	.
CNc1c(NC(=O)COc2ccc(Cl)cc2)c(=O)oc2ccccc12	-1.1	0.9	-0.6	-3.9	.	.
CCOc1ccccc1N1CCN(C(=S)NCc2ccccc2)CC1	-7.5	9.7*	2.0	3.8	-1.7	-2.1
COC(=O)CCc1c(COC(C)=O)[nH]c(C(=O)OCc2ccccc2)c1C	-4.1	-4.0	3.5	-12.5	.	.
COCOc1ccc(C=O)c(O)c1	-0.6	2.1	-5.1	2.7	.	.
